# Laboratory results reported in publication PMC7862700, “An all-to-all approach to the identification of sequence-specific readers for epigenetic DNA modifications on cytosine”.
# Experiments:
# Test in all cases: DAPPL (digital affinity profiling via proximity ligation, sequencing); 10 mM Tris-HCl pH 7.5, 50 mM NaCl, 1 mM DTT, 4% glycerol, room temperature, 30 min; GST-TFs on glutathione beads, 16-mer random dsDNA library, 0.1% formaldehyde crosslink after washing; high values mean tight binding
# FLI1 = target: T1, FLI1 (Homo sapiens, UniProt Q01543 1-452); details: protein: recombinant; tags: N-terminal GST; dsDNA, one strand shown
# T1 sequence: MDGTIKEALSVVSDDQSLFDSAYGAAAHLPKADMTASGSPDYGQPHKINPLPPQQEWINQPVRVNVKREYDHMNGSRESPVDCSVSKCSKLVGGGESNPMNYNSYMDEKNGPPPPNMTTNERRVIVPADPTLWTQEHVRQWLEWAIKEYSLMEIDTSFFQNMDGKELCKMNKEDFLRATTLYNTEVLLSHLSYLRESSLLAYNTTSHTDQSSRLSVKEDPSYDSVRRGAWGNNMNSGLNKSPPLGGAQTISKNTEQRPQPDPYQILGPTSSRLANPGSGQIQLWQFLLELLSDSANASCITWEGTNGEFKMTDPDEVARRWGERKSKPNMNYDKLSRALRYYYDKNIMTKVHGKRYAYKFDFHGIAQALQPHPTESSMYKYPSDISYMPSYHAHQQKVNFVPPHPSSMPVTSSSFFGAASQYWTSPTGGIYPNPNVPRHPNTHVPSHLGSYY
# Outline: (§1)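 Beads coated with glutathione captured GST-fused human transcription factors that had been expressed in yeast, and the factors were then given DNA barcodes and pooled with a tag-only sample. The pools were incubated with 200 nmole of a random double-stranded 16-mer DNA library in Tris/NaCl/DTT/glycerol buffer for 30 min at room temperature, washed, crosslinked with 0.1% formaldehyde and proximity-ligated with BsaI/T4 ligase at 37 °C for 1 h. PCR amplification and Illumina NextSeq500 sequencing came last. Binding signal is each hexamer's read frequency for a factor divided by its frequency for the tag-only sample.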
# ELK1 = target: T2, ELK1 (Homo sapiens, UniProt P19419 1-428); details: protein: recombinant; tags: N-terminal GST; dsDNA, one strand shown
# T2 sequence: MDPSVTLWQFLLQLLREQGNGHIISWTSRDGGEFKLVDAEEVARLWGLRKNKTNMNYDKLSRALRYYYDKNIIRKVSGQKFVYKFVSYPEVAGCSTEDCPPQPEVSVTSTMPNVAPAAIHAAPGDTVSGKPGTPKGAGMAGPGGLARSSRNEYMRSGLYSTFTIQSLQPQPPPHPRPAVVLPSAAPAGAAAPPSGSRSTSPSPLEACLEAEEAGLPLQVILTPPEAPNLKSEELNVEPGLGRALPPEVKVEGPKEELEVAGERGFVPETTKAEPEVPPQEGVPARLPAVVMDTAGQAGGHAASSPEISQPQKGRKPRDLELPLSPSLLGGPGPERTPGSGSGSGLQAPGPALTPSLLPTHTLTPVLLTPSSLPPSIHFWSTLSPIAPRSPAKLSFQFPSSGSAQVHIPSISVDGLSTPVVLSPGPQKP
# Outline: as §1
# GABPA = target: T3, GABPA (Homo sapiens, UniProt Q06546 1-454); details: protein: recombinant; tags: N-terminal GST; dsDNA, one strand shown
# T3 sequence: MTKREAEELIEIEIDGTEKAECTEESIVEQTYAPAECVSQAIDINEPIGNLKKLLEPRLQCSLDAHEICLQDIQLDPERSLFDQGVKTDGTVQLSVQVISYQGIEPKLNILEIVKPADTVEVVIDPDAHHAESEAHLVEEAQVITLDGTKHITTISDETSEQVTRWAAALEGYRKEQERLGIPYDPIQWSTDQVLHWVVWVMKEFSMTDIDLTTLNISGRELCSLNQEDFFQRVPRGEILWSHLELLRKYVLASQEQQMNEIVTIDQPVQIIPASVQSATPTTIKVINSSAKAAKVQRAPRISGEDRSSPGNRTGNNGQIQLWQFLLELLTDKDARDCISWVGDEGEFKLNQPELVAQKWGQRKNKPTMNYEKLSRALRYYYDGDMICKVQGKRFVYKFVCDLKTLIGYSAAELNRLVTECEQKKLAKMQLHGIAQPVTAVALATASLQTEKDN
# Outline: as §1
# ERG = target: T4, ERG (Homo sapiens, UniProt P11308 1-479); details: protein: recombinant; tags: N-terminal GST; dsDNA, one strand shown
# T4 sequence: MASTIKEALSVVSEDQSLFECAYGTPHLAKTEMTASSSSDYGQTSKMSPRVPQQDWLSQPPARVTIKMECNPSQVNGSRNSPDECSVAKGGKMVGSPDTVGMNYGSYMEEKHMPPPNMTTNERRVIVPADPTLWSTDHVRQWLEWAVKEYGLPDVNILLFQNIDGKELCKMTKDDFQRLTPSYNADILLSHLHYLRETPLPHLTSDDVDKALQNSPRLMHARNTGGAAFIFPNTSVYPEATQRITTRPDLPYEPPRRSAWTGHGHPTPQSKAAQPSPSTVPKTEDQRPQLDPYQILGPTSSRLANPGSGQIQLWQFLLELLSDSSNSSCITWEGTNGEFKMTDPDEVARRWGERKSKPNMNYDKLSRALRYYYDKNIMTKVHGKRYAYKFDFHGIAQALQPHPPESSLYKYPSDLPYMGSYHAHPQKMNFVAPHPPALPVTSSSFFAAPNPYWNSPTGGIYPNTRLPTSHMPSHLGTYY
# Outline: as §1
# ELF1 = ELF1 (Homo sapiens, UniProt P32519 1-619); details: protein: recombinant; tags: N-terminal GST; dsDNA, one strand shown
# Outline: as §1
# EHF = target: T5, EHF (Homo sapiens, UniProt Q9NZC4 1-300); details: protein: recombinant; tags: N-terminal GST; dsDNA, one strand shown
# T5 sequence: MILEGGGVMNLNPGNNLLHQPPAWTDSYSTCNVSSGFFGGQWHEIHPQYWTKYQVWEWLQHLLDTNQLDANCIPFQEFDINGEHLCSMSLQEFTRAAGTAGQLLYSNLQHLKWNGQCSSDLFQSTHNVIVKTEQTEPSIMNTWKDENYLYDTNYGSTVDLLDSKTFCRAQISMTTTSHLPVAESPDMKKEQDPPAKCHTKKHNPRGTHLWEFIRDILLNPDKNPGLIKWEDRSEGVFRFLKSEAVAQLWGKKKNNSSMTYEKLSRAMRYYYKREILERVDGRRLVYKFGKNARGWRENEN
# Outline: as §1
# SPI1 = SPI1 (Homo sapiens, UniProt P17947 1-270); details: protein: recombinant; tags: N-terminal GST; dsDNA, one strand shown
# Outline: as §1
# SPIB = SPIB (Homo sapiens, UniProt Q01892 1-262); details: protein: recombinant; tags: N-terminal GST; dsDNA, one strand shown
# Outline: as §1
# ELK3 = target: T6, ELK3 (Homo sapiens, UniProt P41970 1-407); details: protein: recombinant; tags: N-terminal GST; dsDNA, one strand shown
# T6 sequence: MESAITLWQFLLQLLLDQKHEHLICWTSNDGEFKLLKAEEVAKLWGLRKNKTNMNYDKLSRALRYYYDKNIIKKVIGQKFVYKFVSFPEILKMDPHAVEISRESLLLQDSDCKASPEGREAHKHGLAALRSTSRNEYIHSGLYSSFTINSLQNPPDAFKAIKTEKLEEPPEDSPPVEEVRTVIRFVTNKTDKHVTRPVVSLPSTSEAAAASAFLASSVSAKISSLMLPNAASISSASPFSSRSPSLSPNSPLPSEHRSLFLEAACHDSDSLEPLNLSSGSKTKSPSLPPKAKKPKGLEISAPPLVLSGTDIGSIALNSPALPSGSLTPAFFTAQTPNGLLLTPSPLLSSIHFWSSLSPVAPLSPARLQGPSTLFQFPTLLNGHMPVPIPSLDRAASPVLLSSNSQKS
# Outline: as §1
# FEV = target: T7, FEV (Homo sapiens, UniProt Q99581 1-238); details: protein: recombinant; tags: N-terminal GST; dsDNA, one strand shown
# T7 sequence: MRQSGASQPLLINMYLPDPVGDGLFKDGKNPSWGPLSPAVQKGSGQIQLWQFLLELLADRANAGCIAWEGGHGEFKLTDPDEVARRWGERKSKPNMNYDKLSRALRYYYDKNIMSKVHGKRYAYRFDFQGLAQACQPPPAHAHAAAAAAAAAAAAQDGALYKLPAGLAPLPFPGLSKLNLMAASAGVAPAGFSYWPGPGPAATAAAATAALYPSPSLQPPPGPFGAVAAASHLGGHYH
# Outline: as §1
# ETV5 = ETV5 (Homo sapiens, UniProt P41161 1-510); details: protein: recombinant; tags: N-terminal GST; dsDNA, one strand shown
# Outline: as §1
# HSF1 = HSF1 (Homo sapiens, UniProt Q00613 1-529); details: protein: recombinant; tags: N-terminal GST; chain copies: 3; dsDNA, one strand shown
# Outline: as §1
# SPIC = target: T8, SPIC (Homo sapiens, UniProt Q8N5J4 1-248); details: protein: recombinant; tags: N-terminal GST; dsDNA, one strand shown
# T8 sequence: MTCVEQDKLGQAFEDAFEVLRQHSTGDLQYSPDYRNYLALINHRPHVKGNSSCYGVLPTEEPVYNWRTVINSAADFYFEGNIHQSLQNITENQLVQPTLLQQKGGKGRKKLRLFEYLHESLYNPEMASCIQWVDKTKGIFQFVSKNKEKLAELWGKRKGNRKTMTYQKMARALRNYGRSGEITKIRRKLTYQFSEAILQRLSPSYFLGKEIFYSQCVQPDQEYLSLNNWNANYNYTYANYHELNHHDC
# Outline: as §1
# ELF4 = ELF4 (Homo sapiens, UniProt Q99607 1-663); details: protein: recombinant; tags: N-terminal GST; dsDNA, one strand shown
# Outline: as §1
# ELK4 = target: T9, ELK4 (Homo sapiens, UniProt P28324-2 1-405); details: protein: recombinant; tags: N-terminal GST; dsDNA, one strand shown
# T9 sequence: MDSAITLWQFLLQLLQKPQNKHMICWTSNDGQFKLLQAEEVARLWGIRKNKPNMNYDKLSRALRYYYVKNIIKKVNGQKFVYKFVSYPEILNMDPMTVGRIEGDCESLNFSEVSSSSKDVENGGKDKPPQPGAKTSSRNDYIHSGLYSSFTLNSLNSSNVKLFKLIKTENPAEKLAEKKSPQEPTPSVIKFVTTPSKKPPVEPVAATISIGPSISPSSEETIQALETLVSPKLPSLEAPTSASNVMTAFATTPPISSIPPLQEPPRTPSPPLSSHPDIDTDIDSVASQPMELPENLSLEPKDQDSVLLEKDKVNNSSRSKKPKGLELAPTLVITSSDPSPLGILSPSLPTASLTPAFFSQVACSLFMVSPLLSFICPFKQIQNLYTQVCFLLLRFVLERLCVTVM
# Outline: as §1
# ETV2 = target: T10, ETV2 (Homo sapiens, UniProt O00321 1-342); details: protein: recombinant; tags: N-terminal GST; dsDNA, one strand shown
# T10 sequence: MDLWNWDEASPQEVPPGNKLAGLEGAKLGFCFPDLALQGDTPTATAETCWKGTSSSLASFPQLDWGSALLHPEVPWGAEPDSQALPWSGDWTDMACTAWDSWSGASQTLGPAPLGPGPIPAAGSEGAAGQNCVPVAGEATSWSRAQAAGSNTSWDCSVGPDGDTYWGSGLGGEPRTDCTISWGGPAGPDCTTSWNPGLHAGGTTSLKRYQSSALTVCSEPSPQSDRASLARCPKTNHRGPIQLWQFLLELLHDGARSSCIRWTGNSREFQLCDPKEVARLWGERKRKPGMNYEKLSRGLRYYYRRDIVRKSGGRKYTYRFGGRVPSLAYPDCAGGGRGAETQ
# Outline: as §1
# ELF3 = target: T11, ELF3 (Homo sapiens, UniProt P78545 1-371); details: protein: recombinant; tags: N-terminal GST; dsDNA, one strand shown
# T11 sequence: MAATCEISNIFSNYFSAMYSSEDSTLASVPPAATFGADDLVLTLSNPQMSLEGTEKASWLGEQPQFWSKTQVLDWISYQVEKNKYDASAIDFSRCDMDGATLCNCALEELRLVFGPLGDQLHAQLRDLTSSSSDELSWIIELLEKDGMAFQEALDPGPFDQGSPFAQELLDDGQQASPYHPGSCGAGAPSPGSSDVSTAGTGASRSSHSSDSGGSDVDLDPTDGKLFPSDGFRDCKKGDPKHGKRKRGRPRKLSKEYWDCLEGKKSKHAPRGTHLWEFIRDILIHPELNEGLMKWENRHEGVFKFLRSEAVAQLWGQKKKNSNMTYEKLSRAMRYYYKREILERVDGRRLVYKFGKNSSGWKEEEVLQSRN
# Outline: as §1
# CRX = CRX (Homo sapiens, UniProt O43186 1-299); details: protein: recombinant; tags: N-terminal GST; dsDNA, one strand shown
# Outline: as §1
# ETV1 = ETV1 (Homo sapiens, UniProt P50549 1-477); details: protein: recombinant; tags: N-terminal GST; dsDNA, one strand shown
# Outline: as §1
# Chain of ELF4 (Q99607 whole entry): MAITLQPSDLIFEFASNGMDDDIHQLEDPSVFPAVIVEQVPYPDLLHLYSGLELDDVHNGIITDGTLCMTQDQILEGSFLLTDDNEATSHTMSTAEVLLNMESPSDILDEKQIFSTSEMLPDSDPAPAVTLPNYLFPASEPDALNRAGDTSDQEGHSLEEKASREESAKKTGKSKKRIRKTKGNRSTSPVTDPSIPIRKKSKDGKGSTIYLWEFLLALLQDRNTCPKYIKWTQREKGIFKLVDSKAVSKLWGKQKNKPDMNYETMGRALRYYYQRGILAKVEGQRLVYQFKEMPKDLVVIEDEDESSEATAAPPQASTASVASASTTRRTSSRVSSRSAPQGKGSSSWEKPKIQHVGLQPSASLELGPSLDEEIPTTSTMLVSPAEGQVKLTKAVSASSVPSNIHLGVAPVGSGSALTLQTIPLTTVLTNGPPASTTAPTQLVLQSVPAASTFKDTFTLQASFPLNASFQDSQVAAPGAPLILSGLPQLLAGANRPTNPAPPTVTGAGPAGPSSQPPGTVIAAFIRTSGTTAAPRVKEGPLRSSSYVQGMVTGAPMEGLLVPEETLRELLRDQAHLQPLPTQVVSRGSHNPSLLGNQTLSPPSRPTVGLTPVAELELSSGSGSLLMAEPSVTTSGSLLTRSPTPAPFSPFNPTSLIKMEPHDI
# Chain of HSF1 (Q00613 whole entry): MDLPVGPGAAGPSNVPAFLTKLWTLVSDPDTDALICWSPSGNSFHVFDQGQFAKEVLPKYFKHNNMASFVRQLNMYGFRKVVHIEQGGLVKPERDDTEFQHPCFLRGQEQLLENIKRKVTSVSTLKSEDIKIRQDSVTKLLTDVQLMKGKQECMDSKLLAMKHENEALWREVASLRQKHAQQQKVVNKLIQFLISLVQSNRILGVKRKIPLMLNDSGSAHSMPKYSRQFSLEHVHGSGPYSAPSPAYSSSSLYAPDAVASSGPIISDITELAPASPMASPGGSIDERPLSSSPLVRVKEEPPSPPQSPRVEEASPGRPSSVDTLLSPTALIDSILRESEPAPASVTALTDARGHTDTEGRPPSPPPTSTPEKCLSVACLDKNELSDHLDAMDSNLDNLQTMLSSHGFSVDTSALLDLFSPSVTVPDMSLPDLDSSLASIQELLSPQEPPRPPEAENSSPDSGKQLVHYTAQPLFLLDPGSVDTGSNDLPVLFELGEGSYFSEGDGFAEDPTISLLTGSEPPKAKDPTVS
# Chain of SPIB (Q01892 whole entry): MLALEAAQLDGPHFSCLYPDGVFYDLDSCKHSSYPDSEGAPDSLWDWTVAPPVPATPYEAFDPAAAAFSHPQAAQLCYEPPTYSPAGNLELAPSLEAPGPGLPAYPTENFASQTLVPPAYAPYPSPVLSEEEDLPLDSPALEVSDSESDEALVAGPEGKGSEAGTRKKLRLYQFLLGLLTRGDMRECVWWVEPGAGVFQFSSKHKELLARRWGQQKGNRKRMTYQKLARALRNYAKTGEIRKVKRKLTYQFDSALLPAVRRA
# Chain of ETV5 (P41161 whole entry): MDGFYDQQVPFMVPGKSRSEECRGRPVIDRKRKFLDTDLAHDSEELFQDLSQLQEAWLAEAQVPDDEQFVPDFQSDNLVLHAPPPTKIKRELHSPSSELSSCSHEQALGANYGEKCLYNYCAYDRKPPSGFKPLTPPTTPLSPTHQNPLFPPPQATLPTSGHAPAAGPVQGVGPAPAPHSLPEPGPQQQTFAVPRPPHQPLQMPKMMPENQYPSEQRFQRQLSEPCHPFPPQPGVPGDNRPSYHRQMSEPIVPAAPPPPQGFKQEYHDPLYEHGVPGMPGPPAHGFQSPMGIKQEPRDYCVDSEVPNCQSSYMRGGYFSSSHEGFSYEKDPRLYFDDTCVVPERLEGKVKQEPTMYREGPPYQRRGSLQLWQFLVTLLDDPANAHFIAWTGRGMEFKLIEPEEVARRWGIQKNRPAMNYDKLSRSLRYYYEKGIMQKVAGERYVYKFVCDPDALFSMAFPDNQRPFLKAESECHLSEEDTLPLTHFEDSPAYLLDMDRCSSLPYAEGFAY
# Chain of CRX (O43186 whole entry): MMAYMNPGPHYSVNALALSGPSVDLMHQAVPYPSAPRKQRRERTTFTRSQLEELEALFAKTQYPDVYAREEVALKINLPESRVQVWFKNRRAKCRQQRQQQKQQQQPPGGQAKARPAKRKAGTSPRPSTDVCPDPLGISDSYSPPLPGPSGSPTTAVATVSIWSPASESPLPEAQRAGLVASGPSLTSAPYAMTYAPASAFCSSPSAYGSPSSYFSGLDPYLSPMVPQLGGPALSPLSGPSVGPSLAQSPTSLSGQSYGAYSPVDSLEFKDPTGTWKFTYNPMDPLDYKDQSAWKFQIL
# Chain of ELF1 (P32519 whole entry): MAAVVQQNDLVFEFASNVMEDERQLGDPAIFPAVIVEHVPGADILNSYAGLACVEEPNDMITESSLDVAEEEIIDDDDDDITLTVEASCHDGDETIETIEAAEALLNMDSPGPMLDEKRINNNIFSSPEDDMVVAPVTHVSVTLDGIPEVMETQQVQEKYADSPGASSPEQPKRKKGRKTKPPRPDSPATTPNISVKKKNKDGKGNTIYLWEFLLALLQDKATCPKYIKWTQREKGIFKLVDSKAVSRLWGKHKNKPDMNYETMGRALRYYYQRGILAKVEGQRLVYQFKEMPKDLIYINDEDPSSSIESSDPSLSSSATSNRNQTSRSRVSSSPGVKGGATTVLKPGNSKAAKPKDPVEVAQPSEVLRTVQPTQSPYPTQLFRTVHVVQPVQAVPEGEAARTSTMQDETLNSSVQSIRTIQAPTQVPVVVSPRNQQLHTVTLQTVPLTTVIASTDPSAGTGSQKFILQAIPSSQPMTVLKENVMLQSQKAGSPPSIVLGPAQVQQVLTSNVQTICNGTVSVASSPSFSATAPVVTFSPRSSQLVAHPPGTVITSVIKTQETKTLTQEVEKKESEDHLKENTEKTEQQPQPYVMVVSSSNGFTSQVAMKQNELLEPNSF
# Chain of ETV1 (P50549 whole entry): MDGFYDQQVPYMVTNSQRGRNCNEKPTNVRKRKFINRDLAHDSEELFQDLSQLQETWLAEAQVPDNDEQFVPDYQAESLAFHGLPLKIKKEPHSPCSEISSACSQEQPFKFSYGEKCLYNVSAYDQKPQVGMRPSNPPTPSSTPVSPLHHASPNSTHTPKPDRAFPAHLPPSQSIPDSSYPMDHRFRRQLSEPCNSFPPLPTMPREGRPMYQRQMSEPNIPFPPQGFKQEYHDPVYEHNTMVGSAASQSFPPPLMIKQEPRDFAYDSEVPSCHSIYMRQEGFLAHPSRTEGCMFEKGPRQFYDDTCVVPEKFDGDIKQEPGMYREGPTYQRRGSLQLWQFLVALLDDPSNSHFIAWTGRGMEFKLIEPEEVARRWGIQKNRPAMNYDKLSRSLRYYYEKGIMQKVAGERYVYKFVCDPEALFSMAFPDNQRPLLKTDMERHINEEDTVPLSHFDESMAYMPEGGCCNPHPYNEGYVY
sequence,measurement,setting,value
ACCGAT,binding signal,FLI1,"1.14 fold enrichment (6-mer frequency, TF over GST control)"
same,binding signal,ELK1,"1.12 fold enrichment (6-mer frequency, TF over GST control)"
same,binding signal,GABPA,"1.2 fold enrichment (6-mer frequency, TF over GST control)"
same,binding signal,ERG,"1.07 fold enrichment (6-mer frequency, TF over GST control)"
same,binding signal,ELF1,"1.17 fold enrichment (6-mer frequency, TF over GST control)"
same,binding signal,EHF,"1.16 fold enrichment (6-mer frequency, TF over GST control)"
same,binding signal,SPI1,"1.1 fold enrichment (6-mer frequency, TF over GST control)"
same,binding signal,SPIB,"1.13 fold enrichment (6-mer frequency, TF over GST control)"
same,binding signal,ELK3,"1.04 fold enrichment (6-mer frequency, TF over GST control)"
same,binding signal,FEV,"1.06 fold enrichment (6-mer frequency, TF over GST control)"
same,binding signal,ETV5,"1.08 fold enrichment (6-mer frequency, TF over GST control)"
same,binding signal,HSF1,"1.14 fold enrichment (6-mer frequency, TF over GST control)"
same,binding signal,SPIC,"1.33 fold enrichment (6-mer frequency, TF over GST control)"
same,binding signal,ELF4,"1.24 fold enrichment (6-mer frequency, TF over GST control)"
same,binding signal,ELK4,"1.15 fold enrichment (6-mer frequency, TF over GST control)"
same,binding signal,ETV2,"1.19 fold enrichment (6-mer frequency, TF over GST control)"
same,binding signal,ELF3,"1.22 fold enrichment (6-mer frequency, TF over GST control)"
same,binding signal,CRX,"1.24 fold enrichment (6-mer frequency, TF over GST control)"
same,binding signal,ETV1,"1.12 fold enrichment (6-mer frequency, TF over GST control)"
